Measurements reported in PubChem BioAssay AID2129 (The Scripps Research Institute Molecular Screening Center, 2009).
Screen size: about 320,000 compounds; about 2,200 (0.69%) were called active. This is one part of a sample in which actives are shown more often than they occur. Unmarked numbers belong to inactive results.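 Rule for the calls: active = inhibition above the mean of all tested compounds plus 3 SD, cutoff set per campaign (cut at about 30% in these data); inactive = the rest.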

What follows are compounds tested against Bcl-2-like protein 1 (Homo sapiens) (UniProt Q07817) (assay: inhibitors of human Bcl-xL, primary screen, biochemical, fluorescence polarization, HTS (AID 2129;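 note: 0% = DMSO wells and 100% = unlabeled Bim-BH3 peptide competitor; inhibitors lower millipolarization by displacing the labeled peptide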)). Details: GST-Bcl-xL / FITC-Bim BH3 peptide fluorescence polarization; at 10.9 µM; stronger effect = higher value.
Chain of Bcl-2-like protein 1 (Homo sapiens) (Q07817 whole entry, looked up): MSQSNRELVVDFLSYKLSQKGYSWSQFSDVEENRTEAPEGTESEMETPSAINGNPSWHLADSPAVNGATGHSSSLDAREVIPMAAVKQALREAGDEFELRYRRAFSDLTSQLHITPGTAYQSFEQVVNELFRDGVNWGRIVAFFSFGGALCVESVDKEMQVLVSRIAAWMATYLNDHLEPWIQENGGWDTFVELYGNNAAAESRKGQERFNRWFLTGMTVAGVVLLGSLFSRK

Which inhibition does the source give for `Cc1cc(/C=C2/C(=O)NC(=O)N(Cc3ccco3)C2=O)c(C)n1-c1ccc(C(=O)O)cc1` here?
Its inhibition is -1.1%.

`Cc1ccccc1N1C(=O)NC(=O)/C(=C\c2cc(C)n(C)c2C)C1=O` was tested. Which inhibition did it give?
Its inhibition is 2.98%.

`CCNc1nc2[nH]c(=O)c3c(c2s1)OC(N)=C(C#N)C3c1cccs1` (stereo not given) was tested. Which inhibition did it give?
The inhibition was 30.4% (active).

With `Cc1cccc(NC(=O)OC2CN3CCC2CC3)c1` (stereo not given) as the compound, how does the inhibition read?
The inhibition was -2.32%.

With `O=C1NC(=O)N(c2ccccc2)C(=O)/C1=C/c1ccc([N+](=O)[O-])s1` as the compound, how does the inhibition read?
The inhibition was 26.3%.

For `Cc1ccc(-n2c(O)c(C=NCC3CCCO3)c(=O)[nH]c2=O)c(C)c1` (stereo not given), which inhibition is on record?
Its inhibition is -2.2%.

With `CC(=NC1CCN(Cc2ccccc2)CC1)c1c(O)n(C)c(=O)n(C)c1=O` as the compound, how does the inhibition read?
The inhibition was 14.7%.

How did the inhibition turn out when `NCCc1c[nH]c2ccc(O)cc12` was run?
Its inhibition is 4.75%.

`Cc1ccc(N(C)C(=O)Oc2cccc3ccc(C)nc23)cc1` was tested. Which inhibition did it give?
Its inhibition is 0.48%.

With `COc1cccc(N2C(=O)NC(=O)/C(=C\c3cn(C)c4ccccc34)C2=O)c1` as the compound, how does the inhibition read?
The inhibition was 36.2% (active).

With `COc1ccc(CN2C(=O)NC(=O)/C(=C\c3ccc(OC)c(OC)c3OC)C2=O)cc1` as the compound, how does the inhibition read?
Its inhibition is -7.16%.

Which inhibition does the source give for `Cc1ccc2c(c1)C1CN(C)CCC1N2C(=O)Cn1nnc(-c2ccccc2F)n1` (stereo not given) here?
The inhibition was 4.75%.

Which inhibition does the source give for `COc1ccc(N2C(=O)/C(=C/c3ccco3)C(=O)NC2=S)cc1` here?
Its inhibition is 32.5% (active).

With `N#CC1=C(N)Oc2c(c(=O)oc3ccccc23)C1c1ccccc1OC(=O)c1cccs1` (stereo not given) as the compound, how does the inhibition read?
Its inhibition is 3.02%.

For `O=c1c2ccccc2nc(/C=C/c2ccc(F)cc2)n1-c1ccccc1O`, which inhibition is on record?
Its inhibition is 0.24%.
